Data from PubChem BioAssay (NCATS).
Results filed as inconclusive are left out. The source made the active and inactive calls. Calls follow the shape of the dose curve; as a rule, active = well fitted curve in the direction sought with a large enough effect; inconclusive = small, poorly fitted or top-dose-only effect, or another doubt; inactive = no such curve, though single readings can be large; an effect the other way counts as inactive or inconclusive.

Legend:
[1] = qHTS of pediatric cancer cell lines to identify multiple opportunities for drug repurposing: Primary screen for NB-EBc1 cells (AID 1347095)
In short: (§1)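 Quantitative HTS format: each compound titrated (MIPE 11 points from 0.78 nM, NPC 8 points from 0.59 nM) onto cells plated 5 hours earlier. After 48 h at 37 degrees C, CellTiter-Glo luminescence was recorded.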

[2] = qHTS of pediatric cancer cell lines to identify multiple opportunities for drug repurposing: Primary screen for U-2 OS cells (AID 1347096); also: nearly all actives have a fitted effect of over 50% in size
In short: (§2)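 Viability after 48 h compound treatment at 37C, 500-1,000 cells/well, read as ATP luminescence with CellTiter-Glo. Primary screens used 11-point (MIPE, 0.78 nM-46 µM) or 8-point (NPC, 0.59 nM-46 µM) final concentrations; follow-up screens used 11-point dilutions.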

[3] = qHTS of pediatric cancer cell lines to identify multiple opportunities for drug repurposing: Primary screen for Saos-2 cells (AID 1347097); also: nearly all actives have a fitted effect of over 40% in size
In short: as §1

[4] = qHTS of pediatric cancer cell lines to identify multiple opportunities for drug repurposing: Primary screen for SK-N-SH cells (AID 1347098);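 also: DMSO served as neutral control and bortezomib at 2.3 µM as positive control; nearly all actives have a fitted effect of over 65% in size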
In short: (§3)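 Cells (500-1,000/well) rested 5 h, then received compounds for 48 h; metabolically active cells were measured by CellTiter-Glo luminescence. Final concentrations spanned up to 46 µM (MIPE, 11-point) or 0.59 nM-46 µM (NPC, 8-point) in primary screens, 11-point in follow-ups.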

[5] = qHTS of pediatric cancer cell lines to identify multiple opportunities for drug repurposing: Primary screen for NB1643 cells (AID 1347099); also: nearly all actives have a fitted effect of over 50% in size
In short: as §1

[6] = qHTS of pediatric cancer cell lines to identify multiple opportunities for drug repurposing: Primary screen for LAN-5 cells (AID 1347100)
In short: as §2

[7] = qHTS of pediatric cancer cell lines to identify multiple opportunities for drug repurposing: Primary screen for BT-12 cells (AID 1347101); also: nearly all actives have a fitted effect of over 25% in size
In short: as §3

[8] = qHTS of pediatric cancer cell lines to identify multiple opportunities for drug repurposing: Primary screen for Rh18 cells (AID 1347102); also: nearly all actives have a fitted effect of over 65% in size
In short: as §2

[9] = qHTS of pediatric cancer cell lines to identify multiple opportunities for drug repurposing: Primary screen for OHS-50 cells (AID 1347103); also: nearly all actives have a fitted effect of over 40% in size
In short: as §3

[10] = qHTS of pediatric cancer cell lines to identify multiple opportunities for drug repurposing: Primary screen for RD cells (AID 1347104); also: nearly all actives have a fitted effect of over 55% in size
In short: as §1

Measured: Potency

CC[N+](C)(CC)CCOC(=O)C1c2ccccc2Oc2ccccc21
inactive: all assays above

C[C@]1(Cn2ccnn2)[C@H](C(=O)O)N2C(=O)C[C@H]2S1(=O)=O
inactive: all assays above

CCc1nnc(NS(=O)(=O)c2ccc(N)cc2)s1
inactive: all assays above

CCN(CC)S(=O)(=O)c1ccc(C(=O)O)cc1
not listed: [10]
inactive: all other assays above

CC(=O)Oc1cccc(C)c1
inactive: all assays above

CCCCCC(C)N (stereo unspecified)
not listed: [10]
inactive: all other assays above

CCCC(O)C(CC)CO (stereo unspecified)
inactive: all assays above

CN(C(=O)c1c(O)c2ccccc2n(C)c1=O)c1ccccc1
not listed: [10]
inactive: all other assays above

COc1ccccc1OC(=O)Oc1ccccc1OC
inactive: all assays above

CCCNC(C)(C)COC(=O)c1ccccc1
inactive: all assays above

CCN(CC)C(=O)c1cccc(C)c1
inactive: all assays above

CCCCCCCCCCC(CO)CCCCCCCC (stereo unspecified)
inactive: all assays above

NC(=O)CCCCC1CCSS1 (stereo unspecified)
inactive: all assays above

O=C(O)Cc1ccc(CCNS(=O)(=O)c2ccc(Cl)cc2)cc1
not listed: [10]
inactive: all other assays above

COc1ccc(C(=O)N2CCN(CC(=O)N3CCOCC3)CC2)cc1
not listed: [10]
inactive: all other assays above

NS(=O)(=O)c1cc2c(cc1C(F)(F)F)NCNS2(=O)=O
not listed: [10]
inactive: all other assays above

CC(C)CCCC(C)CCCC(C)CCCCC(C)CCCC(C)CCCC(C)C (stereo unspecified)
inactive: all assays above

Cc1ccsc1/C=C/C1=NCCCN1C
inactive: all assays above

O=C(NCN1CCOCC1)c1cnccn1
inactive: all assays above

CC[C@]12CCCN3CCc4c(n(c5ccccc45)[C@@](O)(C(=O)OC)C1)[C@@H]32
inactive: all assays above

OCC(O)CS (stereo unspecified)
inactive: all assays above

O=C(Cn1ccnc1[N+](=O)[O-])NCCO
inactive: all assays above

COc1ccc(-c2cc(=O)c3c(O)cc(O[C@@H]4O[C@H](CO[C@@H]5O[C@@H](C)[C@H](O)[C@@H](O)[C@H]5O)[C@@H](O)[C@H](O)[C@H]4O)cc3o2)cc1O
inactive: all assays above

CC(=O)Nc1ccc(OCCOCCOc2ccc(NC(C)=O)cc2)cc1
inactive: all assays above

COC(=O)c1ccccc1C(=O)c1ccc(OCCN2CCCCC2)cc1
inactive: all assays above

CC(CN(C)C)C(C)(O)Cc1ccc(Cl)cc1 (stereo unspecified)
not listed: [9] | [10]
inactive: all other assays above

CC(C)=CCC/C(C)=C/CO
not listed: [10]
inactive: all other assays above

CCCCCCCCCCCCCCCCN
not listed: [10]
inactive: all other assays above

CN1CCCN=C1COC(=O)C(O)(c1ccccc1)C1CCCCC1 (stereo unspecified)
not listed: [10]
inactive: all other assays above

C=CCNC(N)=S
inactive: all assays above

CC(=O)SC[C@@H](Cc1ccccc1)C(=O)NCC(=O)OCc1ccccc1
inactive: all assays above

C[C@@H]1CCC[C@H](C)N1
inactive: all assays above

O=C(O)c1ccccc1OP(=O)(O)O
inactive: all assays above

O=c1[nH]c2cc(C(F)(F)F)c(N3CCOCC3)cc2n(CP(=O)(O)O)c1=O
inactive: all assays above

CC(=O)N1C[C@H](O)C[C@H]1C(=O)O
not listed: [10]
inactive: all other assays above

Cc1cc(O)cc(C)c1Cl
not listed: [10]
inactive: all other assays above

Nc1ccc(S(=O)(=O)c2ccc(N)cc2)cc1
inactive: all assays above

CC(=O)N(CC(O)CO)c1c(I)c(C(=O)NCC(O)CO)c(I)c(C(=O)NCC(O)CO)c1I (stereo unspecified)
not listed: [10]
inactive: all other assays above

Cc1cc(OI)c(C(C)C)cc1-c1cc(C(C)C)c(OI)cc1C
inactive: all assays above

CCN(CC)CCc1nc(-c2ccccc2)no1
inactive: all assays above

CCOc1ccc(C(=O)OCCN(CC)CC)cc1
inactive: all assays above

CCCCCCCC(=O)OCC(O)CO (stereo unspecified)
inactive: all assays above

CC(C)=CCC[C@@](C)(O)[C@H]1CC=C(C)CC1
inactive: all assays above

Nc1ncnc(Nc2ccccc2)n1
inactive: all assays above

Cc1ccc(C(C)C)c(O)c1
inactive: all assays above

O[C@@H]1CO[C@H]2[C@@H]1OC[C@@H]2O
inactive: all assays above
